The supplement of paper PMC10849652
Targets with a hit are over-represented here; the source holds about 7,900 in all. About 0.6% of all pairs of compound and target were hits.

compound: C=CC(=O)N1CCC[C@@H](n2nc(-c3ccc(Oc4ccccc4)cc3)c3c(N)ncnc32)C1 [ibrutinib]; experiment: log2 fold change, soluble protein after heating vs DMSO (PISA); higher = thermal stabilisation; K562 cells, 10 uM, 30 min; active = over 0.2 and 3.5 SD of the protein, either way, in both replicates (recomputed)
Summary of the method: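 K562 cells at 2×10^6 cells/mL were treated for 30 min with 10 μM compound, and aliquots were heated for 3 min over 48°C-58°C before pooling. Extraction used PBS with 0.5% NP-40 at 4°C, and soluble protein was the supernatant after 21,000xg for 90 min, measured by TMTpro 16plex LC-MS/MS with channel sums equalised. Thermal stability values, relative to control samples and from duplicates, are log2 fold changes.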

UniProt Q8N4L2, sequence (Q8N4L2 whole entry, looked up): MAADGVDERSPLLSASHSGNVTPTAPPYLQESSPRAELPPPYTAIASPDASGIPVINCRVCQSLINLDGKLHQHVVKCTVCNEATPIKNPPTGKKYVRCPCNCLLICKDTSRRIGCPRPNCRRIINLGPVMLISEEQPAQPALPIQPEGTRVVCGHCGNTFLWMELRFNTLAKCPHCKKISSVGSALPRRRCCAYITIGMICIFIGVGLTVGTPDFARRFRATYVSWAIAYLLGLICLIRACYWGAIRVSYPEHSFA
UniProt Q969N2, sequence (Q969N2 whole entry, looked up): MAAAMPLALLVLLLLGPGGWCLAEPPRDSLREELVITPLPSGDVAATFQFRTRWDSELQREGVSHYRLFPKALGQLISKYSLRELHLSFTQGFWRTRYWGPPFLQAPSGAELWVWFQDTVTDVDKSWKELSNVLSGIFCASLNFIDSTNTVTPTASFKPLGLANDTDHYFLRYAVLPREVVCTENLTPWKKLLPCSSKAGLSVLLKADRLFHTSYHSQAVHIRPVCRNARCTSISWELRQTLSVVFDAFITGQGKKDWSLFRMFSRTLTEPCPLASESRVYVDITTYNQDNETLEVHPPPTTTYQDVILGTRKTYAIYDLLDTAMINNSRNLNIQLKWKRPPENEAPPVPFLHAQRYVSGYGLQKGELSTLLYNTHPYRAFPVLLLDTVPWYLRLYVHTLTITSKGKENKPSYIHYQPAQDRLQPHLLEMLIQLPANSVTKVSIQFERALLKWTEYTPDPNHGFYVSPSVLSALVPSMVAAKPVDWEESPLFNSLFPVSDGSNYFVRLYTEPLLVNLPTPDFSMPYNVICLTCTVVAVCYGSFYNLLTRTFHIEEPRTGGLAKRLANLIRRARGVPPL
UniProt Q04759, sequence (Q04759 whole entry, looked up): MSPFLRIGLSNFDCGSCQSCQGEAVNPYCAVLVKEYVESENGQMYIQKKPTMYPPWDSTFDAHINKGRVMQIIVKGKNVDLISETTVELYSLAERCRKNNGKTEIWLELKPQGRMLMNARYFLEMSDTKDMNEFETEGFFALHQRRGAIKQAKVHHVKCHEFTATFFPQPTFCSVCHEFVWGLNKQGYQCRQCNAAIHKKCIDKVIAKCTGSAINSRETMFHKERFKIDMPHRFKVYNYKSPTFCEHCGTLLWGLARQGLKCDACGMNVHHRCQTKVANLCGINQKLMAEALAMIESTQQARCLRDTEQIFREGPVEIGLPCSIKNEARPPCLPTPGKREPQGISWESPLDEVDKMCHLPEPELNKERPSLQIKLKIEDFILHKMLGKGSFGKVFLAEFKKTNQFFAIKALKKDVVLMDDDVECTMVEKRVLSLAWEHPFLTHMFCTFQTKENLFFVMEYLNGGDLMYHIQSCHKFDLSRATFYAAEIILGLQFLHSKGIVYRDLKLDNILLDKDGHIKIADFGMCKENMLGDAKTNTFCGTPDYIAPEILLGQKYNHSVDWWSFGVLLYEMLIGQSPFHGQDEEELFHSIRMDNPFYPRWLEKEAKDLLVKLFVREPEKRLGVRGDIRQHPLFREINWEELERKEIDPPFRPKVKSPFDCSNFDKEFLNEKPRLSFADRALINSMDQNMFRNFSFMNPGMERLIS
UniProt P42785, sequence (P42785 whole entry, looked up): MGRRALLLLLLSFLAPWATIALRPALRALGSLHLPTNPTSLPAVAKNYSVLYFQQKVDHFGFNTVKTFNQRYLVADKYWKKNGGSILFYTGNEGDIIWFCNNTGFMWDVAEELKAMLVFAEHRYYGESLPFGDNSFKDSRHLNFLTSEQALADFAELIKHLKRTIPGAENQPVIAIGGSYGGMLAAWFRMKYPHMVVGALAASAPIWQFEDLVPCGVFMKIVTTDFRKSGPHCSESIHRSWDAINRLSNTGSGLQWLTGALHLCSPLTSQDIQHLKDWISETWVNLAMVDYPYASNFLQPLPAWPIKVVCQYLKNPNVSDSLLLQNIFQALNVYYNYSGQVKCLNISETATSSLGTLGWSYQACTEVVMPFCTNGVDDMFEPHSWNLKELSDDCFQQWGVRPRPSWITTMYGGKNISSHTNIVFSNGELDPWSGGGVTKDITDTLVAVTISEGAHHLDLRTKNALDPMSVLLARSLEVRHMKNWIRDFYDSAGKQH
UniProt Q16512, sequence (Q16512 whole entry, looked up): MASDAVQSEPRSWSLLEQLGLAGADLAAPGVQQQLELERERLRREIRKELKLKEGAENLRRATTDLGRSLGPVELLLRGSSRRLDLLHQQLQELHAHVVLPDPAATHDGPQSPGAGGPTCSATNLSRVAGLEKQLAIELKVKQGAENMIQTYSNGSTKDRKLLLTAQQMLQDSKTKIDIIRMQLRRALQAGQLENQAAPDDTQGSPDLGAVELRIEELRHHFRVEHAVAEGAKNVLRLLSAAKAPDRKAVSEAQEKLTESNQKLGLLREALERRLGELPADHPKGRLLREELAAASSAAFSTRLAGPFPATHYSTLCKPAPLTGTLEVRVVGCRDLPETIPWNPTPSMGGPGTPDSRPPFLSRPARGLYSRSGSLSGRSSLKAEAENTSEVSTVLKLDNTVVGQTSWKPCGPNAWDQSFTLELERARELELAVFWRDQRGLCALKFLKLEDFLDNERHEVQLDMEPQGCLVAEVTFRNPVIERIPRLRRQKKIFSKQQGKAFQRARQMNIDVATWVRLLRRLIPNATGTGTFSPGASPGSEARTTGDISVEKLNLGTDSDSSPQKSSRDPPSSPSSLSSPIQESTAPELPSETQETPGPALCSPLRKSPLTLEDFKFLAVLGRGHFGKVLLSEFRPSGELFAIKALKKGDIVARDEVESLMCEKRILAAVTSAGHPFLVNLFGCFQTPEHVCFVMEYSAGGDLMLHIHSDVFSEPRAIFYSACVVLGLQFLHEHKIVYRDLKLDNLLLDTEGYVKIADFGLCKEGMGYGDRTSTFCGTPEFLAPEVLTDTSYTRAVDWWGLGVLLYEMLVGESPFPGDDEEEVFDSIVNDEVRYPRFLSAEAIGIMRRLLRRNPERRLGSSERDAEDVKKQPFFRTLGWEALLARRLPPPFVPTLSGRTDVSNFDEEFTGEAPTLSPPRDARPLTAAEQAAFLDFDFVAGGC
UniProt Q14997, sequence (Q14997 whole entry, looked up): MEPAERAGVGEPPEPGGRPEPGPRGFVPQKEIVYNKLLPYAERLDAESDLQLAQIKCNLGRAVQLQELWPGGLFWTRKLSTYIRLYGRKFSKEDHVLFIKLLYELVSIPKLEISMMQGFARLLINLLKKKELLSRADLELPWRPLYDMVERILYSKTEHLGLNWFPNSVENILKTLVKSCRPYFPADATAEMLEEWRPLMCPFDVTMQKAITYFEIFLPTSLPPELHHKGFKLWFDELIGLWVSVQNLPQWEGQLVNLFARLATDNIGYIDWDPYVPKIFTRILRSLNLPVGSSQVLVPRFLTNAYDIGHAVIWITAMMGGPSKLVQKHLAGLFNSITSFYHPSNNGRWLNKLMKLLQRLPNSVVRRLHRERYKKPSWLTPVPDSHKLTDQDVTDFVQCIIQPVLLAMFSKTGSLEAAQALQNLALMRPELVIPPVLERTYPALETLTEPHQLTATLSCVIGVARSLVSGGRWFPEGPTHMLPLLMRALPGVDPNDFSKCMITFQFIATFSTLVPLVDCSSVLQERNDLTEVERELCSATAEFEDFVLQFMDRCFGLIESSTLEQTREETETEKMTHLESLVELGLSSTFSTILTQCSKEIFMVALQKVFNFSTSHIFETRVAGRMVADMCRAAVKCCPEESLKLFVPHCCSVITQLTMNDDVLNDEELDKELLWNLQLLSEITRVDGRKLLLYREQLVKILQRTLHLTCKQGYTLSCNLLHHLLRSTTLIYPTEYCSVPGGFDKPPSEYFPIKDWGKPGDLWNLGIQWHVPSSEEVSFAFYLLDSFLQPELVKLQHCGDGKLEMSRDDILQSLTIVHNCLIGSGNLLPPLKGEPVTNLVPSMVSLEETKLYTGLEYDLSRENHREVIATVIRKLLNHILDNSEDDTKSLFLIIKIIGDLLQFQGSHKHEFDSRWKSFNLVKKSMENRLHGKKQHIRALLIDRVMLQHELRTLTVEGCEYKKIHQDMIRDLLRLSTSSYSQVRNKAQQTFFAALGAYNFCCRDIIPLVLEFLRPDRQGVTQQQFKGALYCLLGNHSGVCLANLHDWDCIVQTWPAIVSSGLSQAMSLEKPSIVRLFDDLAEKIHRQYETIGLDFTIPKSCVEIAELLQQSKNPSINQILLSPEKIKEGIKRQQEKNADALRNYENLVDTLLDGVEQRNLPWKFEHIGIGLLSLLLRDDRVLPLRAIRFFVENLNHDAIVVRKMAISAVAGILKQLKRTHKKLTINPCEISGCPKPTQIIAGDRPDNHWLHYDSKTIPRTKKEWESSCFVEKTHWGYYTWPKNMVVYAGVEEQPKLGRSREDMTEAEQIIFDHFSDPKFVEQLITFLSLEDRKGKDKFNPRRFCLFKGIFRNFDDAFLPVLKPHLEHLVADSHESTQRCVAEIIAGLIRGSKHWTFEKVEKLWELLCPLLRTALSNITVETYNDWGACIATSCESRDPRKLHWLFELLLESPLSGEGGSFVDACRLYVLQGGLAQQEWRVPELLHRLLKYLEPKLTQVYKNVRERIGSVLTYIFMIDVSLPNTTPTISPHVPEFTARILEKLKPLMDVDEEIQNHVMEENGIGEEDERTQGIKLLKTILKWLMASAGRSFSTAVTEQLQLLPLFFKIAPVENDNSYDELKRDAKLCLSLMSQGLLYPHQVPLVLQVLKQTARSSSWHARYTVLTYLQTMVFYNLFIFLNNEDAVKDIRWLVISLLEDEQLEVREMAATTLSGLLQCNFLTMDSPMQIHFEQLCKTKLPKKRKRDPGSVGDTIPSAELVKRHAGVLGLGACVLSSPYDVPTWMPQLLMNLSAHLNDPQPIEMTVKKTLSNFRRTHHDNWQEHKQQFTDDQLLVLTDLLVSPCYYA

log2 fold change, inactive:
PIP4P2 (UniProt Q8N4L2) 0, PIGT (UniProt Q969N2) 0.01, POLR2I (UniProt P36954) 0.136, PPP6R1 (UniProt Q9UPN7) 0.009, PRKCQ (UniProt Q04759) -0.026, POLR1A (UniProt O95602) 0.06, PRPSAP2 (UniProt O60256) 0.008, PSME4 (UniProt Q14997) -0.022, PPM1G (UniProt O15355) -0.102, PRKAR2B (UniProt P31323) -0.011, PKN1 isoform 2 (UniProt Q16512) -0.018, PRCP (UniProt P42785) 0.012
